The text below walks through data of PubChem BioAssay AID434927 (Sanford-Burnham Center for Chemical Genomics, 2010).

SMILES strings stand for the structures. Values without a mark were called inactive. The source made the active and inactive calls.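 The calls were made as follows: active = inhibition above about 23% in any of six single-dose repeats (limit read from the data); inactive = the rest.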

The term inhibition denotes the drop in the measured response relative to a control, in per cent.

The assay deals with Intestinal-type alkaline phosphatase (Homo sapiens) (UniProt P09923). The assay can be described thus: suppression of intestinal alkaline phosphatase activity – biochemical, luminescence, single concentration, uHTS hits, confirmation (AID 434927).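 Also: plate controls were DMSO wells with enzyme for no effect and wells lacking enzyme for full effect.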 To be noted: purified human IAP, CDP-Star luminescence, 30 min; at 8.3 µM; active compounds read high.
Chain of Intestinal-type alkaline phosphatase (Homo sapiens) (P09923 whole entry, looked up): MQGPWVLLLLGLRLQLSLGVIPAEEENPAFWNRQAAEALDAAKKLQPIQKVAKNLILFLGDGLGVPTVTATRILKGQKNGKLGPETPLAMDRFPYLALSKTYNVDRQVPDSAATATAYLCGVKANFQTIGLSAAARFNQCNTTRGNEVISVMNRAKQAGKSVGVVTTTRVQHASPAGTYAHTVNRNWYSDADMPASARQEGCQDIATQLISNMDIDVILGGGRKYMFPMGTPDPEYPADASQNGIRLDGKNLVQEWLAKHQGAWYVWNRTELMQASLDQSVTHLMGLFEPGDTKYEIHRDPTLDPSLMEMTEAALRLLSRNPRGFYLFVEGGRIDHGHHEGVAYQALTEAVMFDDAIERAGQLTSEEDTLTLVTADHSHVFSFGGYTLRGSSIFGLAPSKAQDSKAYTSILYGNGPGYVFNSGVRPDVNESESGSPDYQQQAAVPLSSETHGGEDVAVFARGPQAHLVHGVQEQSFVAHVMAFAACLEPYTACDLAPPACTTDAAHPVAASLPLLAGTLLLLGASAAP
Consider `Cc1cc2nc(C3CCN(Cc4nnnn4Cc4cccs4)CC3)[nH]c2cc1C`, for which the inhibition is 79.3% (active).

`Cc1cccn2c(=O)c3cc(C(=O)NC4CCCC4)c(=N)n(C4CCCCC4)c3nc12`: the inhibition is -122%.

For `COc1ccccc1C1=NN(C2=NN=C(N)Cc3ncnn32)C(O)(C(F)(F)F)C1` (stereo not drawn), the inhibition is 45.2% (active).

Take `Cc1cc(C)c2nc(SCC(=O)NNC(=O)c3ccco3)c(C)cc2c1`: the inhibition was -58.7%.

`Cc1ccc(NC(=O)c2ccncc2)cc1[N+](=O)[O-]`: the inhibition was 53.7% (active).

Turning to `CSCCC(NS(=O)(=O)c1ccccc1F)C(=O)NNC(=O)c1csc(N2CCOCC2)n1` (stereo not drawn), the inhibition was 72.3% (active).

As to `COC(=O)CN1C(=O)C(O)(CC(=O)c2ccc(C)cc2)c2ccccc21` (stereo not drawn), the inhibition was 45.9% (active).

In the case of `CC(/C=N/NC(=O)CCn1nnc2ccccc21)=C\c1ccccc1`, the inhibition was -88.8%.

With `Cc1ccc(Cl)cc1NC(=O)C(=O)N/N=C/c1ccc2c(c1)OCO2`, the inhibition was 40.1% (active).

Turning to `O=C(NCCCN1CCOCC1)c1ccc2c(c1)N(Cc1ccc(Cl)cc1)C(=O)c1ccccc1S2=O` (stereo not drawn), the inhibition is -47.5%.

For `O=C(N/N=C/c1c(F)cccc1Cl)c1cc(C2CC2)[nH]n1`, the inhibition was 37.7% (active).

With `Cc1nc(S/C(=C/c2ccc(-c3ccc(Cl)cc3)o2)C(=O)O)n[nH]1`, the inhibition is -88.7%.

For `Nc1ccc(-c2c3ccc(=O)cc-3oc3cc(O)ccc23)cc1C(=O)O`, the inhibition was 64.5% (active).

Turning to `CC(C)CCNC(=O)C1CCN(C(=O)N(C)C)CC1`, the inhibition was 88.2% (active).

`CCOc1cccc(OCCOCCOc2ccccc2C(C)=O)c1`: the inhibition was -219%.

On to `CC(C)n1cc(CN2CCC(C(=O)Nc3cccc(-c4cccc(Cl)c4)c3)CC2)cn1`, for which the inhibition is -96.7%.

On to `Cc1ccc(O)c(/C=N/NC(=O)c2[nH]ncc2Br)c1`, for which the inhibition was 23.2% (active).

For the molecule `Cc1c(C(=O)N/N=C/c2c(O)ccc3ccccc23)nnn1-c1nonc1N`, the inhibition was -86.1%.

For the molecule `NC(=O)c1ccc(NC(=O)C2CCCC2)cc1`, the inhibition is -40.2%.

For the molecule `c1ccc(Nc2ccnc(Nc3ccccc3)n2)cc1`, the inhibition is -43.5%.

Regarding `c1ccc(-c2nnc(CN3CCC4(CC3)OCCO4)o2)cc1`, the inhibition is 29.7% (active).

For the molecule `C=CCN1C(=O)/C(=C\C=C2\N(C)c3ccccc3C2(C)C)SC1=S`, the inhibition was -267%.

On to `CCOCCCNC(=O)CCC(=O)NNc1nc2ccccc2c2nc(-c3ccccc3)nn12`, for which the inhibition was 48.4% (active).

With `O=C(NC(=S)NNC(=O)c1ccccc1O)c1ccc(F)cc1`, the inhibition is 62.4% (active).

As for `O=C(CN1CCN(C(=O)N2CCCCC2)CC1)Nc1ccc(F)cc1`, the inhibition was -97.3%.

Regarding `Cc1cc(C(=O)NNC(=O)COc2c(C)cc(Br)cc2C)n[nH]1`, the inhibition was -0.057%.

In the case of `O=Nc1[nH]c(=O)c(/C=C(\O)c2ccccc2)nc1NO`, the inhibition was -84.9%.

For the molecule `Cc1[nH]n(-c2nc(-c3ccccc3F)cc(=O)[nH]2)c(=O)c1CCO`, the inhibition is -39.7%.

Consider `O=c1c2cc(O)c(O)cc2oc2cc(O)c(C3OC(CO)C(O)C(O)C3O)c(O)c12` (stereo not drawn), for which the inhibition was -148%.

Take `COc1ccc(NC(=S)NNC(=O)c2nnn(-c3ccccc3)c2C)cc1`: the inhibition was 24% (active).

As to `CC(=O)N1CCOc2ccc(S(=O)(=O)N3CCCC(C)C3)cc21` (stereo not drawn), the inhibition is 54% (active).

With `COc1cccc(-c2nc(CS(=O)(=O)CC(=O)Nc3cc(OC)ccc3OC)c(C)o2)c1`, the inhibition was 31.5% (active).

Turning to `Cc1cc2cc3c(cc2nc1SCC(=O)Nc1nc(C)c(C)s1)OCO3`, the inhibition is 43.9% (active).
